Results on 16 compounds are retold here after PubChem BioAssay (NCATS).

Assay [1] concerns the target Cytochrome P450 1A2 (Homo sapiens) (UniProt P05177). The assay is described as follows: p450-cyp1a2 (AID 410; calls by dose curve; note: potency is the fitted concentration of half-maximal effect). The method in brief:
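Read-out is luminescence from luciferin produced by CYP1A2 demethylation of Luciferin-ME (100uM, at Km). Detection reagent stopped the 60 min NADPH-dependent reaction; signals were normalized to 57 uM furafylline.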

For assay [2], the target named is Glucocorticoid receptor (Homo sapiens) (UniProt P04150). Kind of assay: GR-EFC Redistribution (AID 451; calls by dose curve; note: potency is the fitted concentration of half-maximal effect). As to conditions: CHO-K1 GR-EFC translocation, beta-gal luminescence, 2 h. In outline:
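CHO-K1 cells stably expressing nuclear-localized β-gal enzyme acceptor and GR fused C-terminally to the enzyme donor fragment; ligand-driven nuclear translocation restores β-gal by complementation. Compounds titrated up to 46 uM final, 2 h at 37 °C; luminescence read.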

Assay [3] deals with Mitogen-activated protein kinase 10 (Mus musculus) (UniProt Q61831). Kind of assay: JNK3 AlphaScreen Assay (AID 530; active = well fitted curve in either direction with a large enough effect, not every such curve was filed as active;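 note: kinase came from lysate of stimulated human HepG2 cells; signal reports phosphorylation of biotinylated GST-cJun 1-79 at Ser73 with 10 µM ATP; series mostly up to about 57 µM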). In outline: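 Biotinylated GST-cJun(1-79) served as substrate for JNK3 in HepG2 lysates stimulated with IL-1beta and TNF-alpha. ATP was 10 uM final, pH 7.6. Ser73 phosphorylation was quantified by AlphaScreen (680 nm excitation).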
Assay [4] deals with 3',5'-cyclic-AMP phosphodiesterase 4B (Homo sapiens) (UniProt Q07343). Kind of assay: qHTS Assay for Inhibitors of PDE-IV (AID 607; active = well fitted activation curve with a large enough effect in the main read-out, with a control signal flat, not every such curve was filed as active). The method in brief:
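Cell-based read-out of cAMP via a modified cyclic nucleotide-gated channel and membrane potential dye (535/590 nm) in HEK293 cells expressing PDE4 endogenously. Compounds tested up to 22.9 uM final; 100 uM RO 20-1724 reference.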
On the technique in general: In qHTS, concentration-response curves come from the screen itself.

Assay [5] concerns the target Cytochrome P450 2C9 (Homo sapiens) (UniProt P11712). The assay is described as follows: qHTS Assay for Inhibitors and Substrates of Cytochrome P450 2C9 (AID 883). Note: nearly all actives have a fitted effect of over 60% in size. The method in brief: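 A luminogenic readout tracked human CYP2C9 (10nM) converting deoxyluciferin (100uM, at KM) in 25mM KPO4 during 60 min at 37C with regenerated NADPH. Values normalized to 57uM sulphaphenazole as complete inhibition.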

In assay [6] the target is Cytochrome P450 2D6 (Homo sapiens) (UniProt P10635). The assay is described as follows: qHTS Assay for Inhibitors and Substrates of Cytochrome P450 2D6 (AID 891). Note: nearly all actives have a fitted effect of over 60% in size. Note: potency is the fitted concentration of half-maximal effect. In outline:
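Luminescent read-out of luciferin formed by 5 nM human CYP2D6 demethylating 30 uM Luciferin-ME EGE (Km level) over 60 min at room temperature after NADPH regeneration addition. Data normalized to full inhibition by 1.43 uM quinidine.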

Assay [7] addresses Cytochrome P450 2C19 (Homo sapiens) (UniProt P33261). Kind of assay: qHTS Assay for Inhibitors and Substrates of Cytochrome P450 2C19 (AID 899). Note: nearly all actives have a fitted effect of over 60% in size. The method in brief: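 NADPH-dependent conversion of Luciferin-H EGE (10uM, at KM) by 5nM enzyme in 50mM KPO4, 60 min at 37C following 10 min compound preincubation. Stopped with luciferin detection buffer; luminescence read after 20 min.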

Assay [8] concerns the target Glucocorticoid receptor (Homo sapiens) (UniProt P04150). Kind of assay: GR-GFP Redistribution (AID 450;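 active = compounds whose dose series gives a full or clear partial fitted curve of increased nuclear translocation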; note: potency is the fitted concentration of half-maximal effect).
Assay [9] concerns the target Cytochrome P450 3A4 (Homo sapiens) (UniProt P08684). Kind of assay: qHTS Assay for Activators of Cytochrome P450 3A4 (AID 885). Note: nearly all actives have a fitted effect of over 65% in size. In outline: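 Luminescent readout of luciferin formed from 25 uM Luciferin-PPXE (KM level) by 20 nM CYP3A4 in 200 mM KPO4, with 60 min NADPH-driven reaction at room temperature after 10 min compound exposure. Ketoconazole (57 uM) defined 100% inhibition.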

The target in assay [10] is DNA dC->dU-editing enzyme APOBEC-3G (Homo sapiens) (UniProt Q9HC16). Kind of assay: qHTS for inhibitors of Vif-A3G interactions: Validation (AID 588379). The method in brief:
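Yellow fluorescence (Ex 488, Em 500-530) of Vif-coexpressing HeLa A3G-eYFP cells, scanned by Acumen cytometer, reports blocked A3G degradation. Cells plated at 700/well overnight at 37 deg C before compound addition, then a further overnight compound incubation at 37 deg C.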

Unmarked numbers belong to inactive results. Records with an inconclusive call do not appear. The source made the active and inactive calls. Unless noted, calls come from the whole dose curve; as a rule, active = well fitted curve in the direction sought with a large enough effect; inconclusive = small, poorly fitted or top-dose-only effect, or another doubt; inactive = no such curve, though single readings can be large; an effect the other way counts as inactive or inconclusive. A value given as a limit tells only on which side of the number the result lay.

Sequence of Cytochrome P450 1A2 (Homo sapiens) (P05177 whole entry, looked up): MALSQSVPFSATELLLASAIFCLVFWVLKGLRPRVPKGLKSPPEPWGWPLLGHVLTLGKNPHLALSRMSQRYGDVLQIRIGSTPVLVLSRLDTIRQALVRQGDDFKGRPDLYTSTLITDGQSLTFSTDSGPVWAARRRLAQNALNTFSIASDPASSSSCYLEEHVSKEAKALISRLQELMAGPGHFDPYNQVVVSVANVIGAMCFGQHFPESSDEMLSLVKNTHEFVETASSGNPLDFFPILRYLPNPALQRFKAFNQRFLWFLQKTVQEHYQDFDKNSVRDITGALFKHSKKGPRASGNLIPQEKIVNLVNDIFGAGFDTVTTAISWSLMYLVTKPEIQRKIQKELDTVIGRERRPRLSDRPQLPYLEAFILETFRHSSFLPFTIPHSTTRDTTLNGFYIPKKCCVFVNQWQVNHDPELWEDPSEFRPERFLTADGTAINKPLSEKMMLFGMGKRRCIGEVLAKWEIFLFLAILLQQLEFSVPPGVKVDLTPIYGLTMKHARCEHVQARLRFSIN
Sequence of Glucocorticoid receptor (Homo sapiens) (P04150 whole entry, looked up, the tested form may be a part): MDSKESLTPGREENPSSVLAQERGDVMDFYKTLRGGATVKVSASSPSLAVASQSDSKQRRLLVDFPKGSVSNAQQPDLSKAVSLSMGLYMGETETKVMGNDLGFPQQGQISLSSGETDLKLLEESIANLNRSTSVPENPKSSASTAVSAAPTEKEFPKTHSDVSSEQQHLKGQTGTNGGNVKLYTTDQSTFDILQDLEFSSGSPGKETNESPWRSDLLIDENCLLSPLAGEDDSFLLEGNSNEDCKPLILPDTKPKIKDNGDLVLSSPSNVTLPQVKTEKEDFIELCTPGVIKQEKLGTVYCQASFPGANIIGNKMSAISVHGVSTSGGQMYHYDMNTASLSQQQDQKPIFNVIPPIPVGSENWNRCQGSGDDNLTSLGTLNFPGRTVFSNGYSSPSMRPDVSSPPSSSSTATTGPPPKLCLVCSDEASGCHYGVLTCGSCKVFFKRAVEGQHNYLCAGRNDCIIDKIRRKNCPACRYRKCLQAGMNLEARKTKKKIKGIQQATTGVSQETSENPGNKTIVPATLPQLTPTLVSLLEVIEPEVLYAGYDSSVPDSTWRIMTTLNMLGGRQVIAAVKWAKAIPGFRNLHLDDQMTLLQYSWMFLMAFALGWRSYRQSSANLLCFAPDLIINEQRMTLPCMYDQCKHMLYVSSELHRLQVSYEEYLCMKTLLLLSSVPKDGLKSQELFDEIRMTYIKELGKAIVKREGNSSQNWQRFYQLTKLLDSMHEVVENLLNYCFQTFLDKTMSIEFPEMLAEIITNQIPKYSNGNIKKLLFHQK
Sequence of Cytochrome P450 2C19 (Homo sapiens) (P33261 whole entry, looked up): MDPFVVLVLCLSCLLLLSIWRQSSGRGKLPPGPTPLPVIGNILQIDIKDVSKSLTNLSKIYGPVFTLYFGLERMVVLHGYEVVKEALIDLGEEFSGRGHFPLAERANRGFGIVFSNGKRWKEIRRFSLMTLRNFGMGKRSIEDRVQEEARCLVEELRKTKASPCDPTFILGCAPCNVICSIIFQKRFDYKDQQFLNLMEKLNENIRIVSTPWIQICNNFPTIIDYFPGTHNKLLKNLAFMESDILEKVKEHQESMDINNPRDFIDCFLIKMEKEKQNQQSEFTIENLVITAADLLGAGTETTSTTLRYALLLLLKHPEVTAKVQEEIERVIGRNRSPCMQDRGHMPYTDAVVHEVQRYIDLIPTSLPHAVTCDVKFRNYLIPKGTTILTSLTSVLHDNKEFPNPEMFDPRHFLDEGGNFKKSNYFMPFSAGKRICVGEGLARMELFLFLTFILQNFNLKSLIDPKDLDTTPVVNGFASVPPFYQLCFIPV
Sequence of Cytochrome P450 2C9 (Homo sapiens) (P11712 whole entry, looked up): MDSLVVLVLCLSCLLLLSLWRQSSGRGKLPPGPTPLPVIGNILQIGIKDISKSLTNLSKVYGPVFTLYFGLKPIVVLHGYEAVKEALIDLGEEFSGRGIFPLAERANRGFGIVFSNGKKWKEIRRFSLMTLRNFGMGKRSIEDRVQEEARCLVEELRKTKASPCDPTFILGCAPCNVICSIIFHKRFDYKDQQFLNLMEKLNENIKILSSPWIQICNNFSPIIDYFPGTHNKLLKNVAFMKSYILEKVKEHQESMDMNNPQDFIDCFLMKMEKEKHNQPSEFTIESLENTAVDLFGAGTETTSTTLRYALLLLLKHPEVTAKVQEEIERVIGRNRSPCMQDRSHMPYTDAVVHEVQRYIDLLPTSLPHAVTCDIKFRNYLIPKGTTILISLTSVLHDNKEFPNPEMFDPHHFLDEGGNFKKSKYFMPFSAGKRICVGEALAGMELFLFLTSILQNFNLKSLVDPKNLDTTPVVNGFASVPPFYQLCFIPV
Sequence of 3',5'-cyclic-AMP phosphodiesterase 4B (Homo sapiens) (Q07343 whole entry, looked up): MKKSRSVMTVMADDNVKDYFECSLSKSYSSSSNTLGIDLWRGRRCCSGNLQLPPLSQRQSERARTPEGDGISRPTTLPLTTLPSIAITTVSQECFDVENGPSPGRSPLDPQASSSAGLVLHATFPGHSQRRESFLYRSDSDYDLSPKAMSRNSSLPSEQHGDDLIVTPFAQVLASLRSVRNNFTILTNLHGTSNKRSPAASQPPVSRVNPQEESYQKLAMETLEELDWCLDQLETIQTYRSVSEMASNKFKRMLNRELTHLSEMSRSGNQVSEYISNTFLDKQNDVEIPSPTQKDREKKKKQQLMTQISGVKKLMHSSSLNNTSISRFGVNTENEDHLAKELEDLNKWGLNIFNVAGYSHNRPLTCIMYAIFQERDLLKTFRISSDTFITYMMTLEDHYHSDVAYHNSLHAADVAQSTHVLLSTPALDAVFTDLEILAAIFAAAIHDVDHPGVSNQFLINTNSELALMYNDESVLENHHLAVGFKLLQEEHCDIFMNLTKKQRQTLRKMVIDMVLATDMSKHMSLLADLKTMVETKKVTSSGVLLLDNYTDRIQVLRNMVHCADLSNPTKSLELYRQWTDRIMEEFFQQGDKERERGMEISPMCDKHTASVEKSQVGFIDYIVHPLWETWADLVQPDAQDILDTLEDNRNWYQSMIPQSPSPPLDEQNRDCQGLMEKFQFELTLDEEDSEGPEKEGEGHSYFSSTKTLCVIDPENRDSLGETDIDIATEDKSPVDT
Sequence of Cytochrome P450 2D6 (Homo sapiens) (P10635 whole entry, looked up): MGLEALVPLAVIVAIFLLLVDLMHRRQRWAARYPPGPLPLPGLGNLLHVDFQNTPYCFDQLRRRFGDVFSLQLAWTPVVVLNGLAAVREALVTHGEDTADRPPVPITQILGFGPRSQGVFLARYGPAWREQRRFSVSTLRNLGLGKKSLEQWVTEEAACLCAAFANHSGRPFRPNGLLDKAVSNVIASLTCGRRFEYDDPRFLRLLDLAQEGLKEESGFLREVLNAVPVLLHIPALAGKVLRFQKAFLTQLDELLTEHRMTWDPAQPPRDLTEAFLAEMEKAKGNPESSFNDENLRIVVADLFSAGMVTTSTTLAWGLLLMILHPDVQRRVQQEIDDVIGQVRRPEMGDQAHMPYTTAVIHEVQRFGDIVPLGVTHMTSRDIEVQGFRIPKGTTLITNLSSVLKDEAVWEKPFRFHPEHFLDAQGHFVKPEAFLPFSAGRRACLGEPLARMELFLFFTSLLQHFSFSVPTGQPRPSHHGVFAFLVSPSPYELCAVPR
Sequence of DNA dC->dU-editing enzyme APOBEC-3G (Homo sapiens) (Q9HC16 whole entry, looked up): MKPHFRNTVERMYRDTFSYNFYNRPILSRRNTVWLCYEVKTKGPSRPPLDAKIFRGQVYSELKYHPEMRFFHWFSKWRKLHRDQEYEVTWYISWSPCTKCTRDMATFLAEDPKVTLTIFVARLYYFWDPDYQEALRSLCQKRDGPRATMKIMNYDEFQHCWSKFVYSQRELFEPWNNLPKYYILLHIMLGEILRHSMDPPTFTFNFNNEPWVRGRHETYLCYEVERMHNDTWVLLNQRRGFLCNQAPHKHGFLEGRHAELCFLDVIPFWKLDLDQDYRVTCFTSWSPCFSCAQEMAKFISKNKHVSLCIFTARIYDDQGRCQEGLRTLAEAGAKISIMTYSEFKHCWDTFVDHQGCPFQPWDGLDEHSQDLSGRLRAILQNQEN
Sequence of Cytochrome P450 3A4 (Homo sapiens) (P08684 whole entry, looked up): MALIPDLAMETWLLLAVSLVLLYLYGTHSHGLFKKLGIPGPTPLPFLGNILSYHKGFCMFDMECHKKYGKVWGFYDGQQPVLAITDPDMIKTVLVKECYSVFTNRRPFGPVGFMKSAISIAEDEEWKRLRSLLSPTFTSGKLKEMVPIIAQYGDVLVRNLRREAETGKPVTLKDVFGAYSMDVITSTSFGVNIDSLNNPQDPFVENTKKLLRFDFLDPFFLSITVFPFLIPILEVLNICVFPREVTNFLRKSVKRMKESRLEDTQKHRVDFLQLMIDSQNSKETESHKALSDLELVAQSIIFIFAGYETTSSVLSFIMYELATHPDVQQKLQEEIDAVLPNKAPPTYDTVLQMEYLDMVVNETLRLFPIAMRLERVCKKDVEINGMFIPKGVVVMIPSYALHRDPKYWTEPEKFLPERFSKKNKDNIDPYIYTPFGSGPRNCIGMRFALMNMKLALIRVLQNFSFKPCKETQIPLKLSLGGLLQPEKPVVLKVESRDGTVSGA

Turning to `CC(C)[C@@H](CC(=O)N[C@@H]1CCNC[C@H]1C(=O)N[C@H](CC(=O)N[C@@H](CCC(=O)O)CC(=O)O)Cc1c[nH]c2ccccc12)NC(=O)C[C@H](CO)NC(=O)[C@@H]1CCCC[C@H]1N`, the Potency entry in assay [1], in [3], in [4], in [5], in assay [6] and in [7] was “inactive” each time. In addition, in assay [2], the Potency was greater than 46 µM.
Regarding `O=c1cc(-c2ccccc2O)oc2ccc3ccccc3c12`, the Potency in [1] was 1 µM (active); in assay [8], greater than 46 µM; in assay [6] it was 20 µM (active). Also, in [9], the Potency entry was “inactive”. In addition, in assay [10], the result was inactive.
For `CC[C@@H]1[C@H]2CCCCN3[C@@H]2[C@@H](C[C@H]3[C@@H]2C[C@H](C)C(=O)O2)[C@@H]2[C@H]1OC(=O)[C@H]2C`, the Potency in [1] was 25.1 µM (active); in [8], greater than 46 µM. In addition, the Potency result in assay [3], in assay [4] and in [7] was “inactive” throughout.
On to `NCCC[C@@H](CC(=O)N[C@@H]1CCNC[C@H]1C(=O)N[C@H](CC(=O)N[C@@H](CCC(=O)O)CC(=O)O)Cc1c[nH]c2ccccc12)NC(=O)C[C@H](CO)NC(=O)[C@@H]1CCCC[C@H]1N`, for which the Potency result in assay [1], in assay [3], in assay [4], in assay [5] and in assay [6] was “inactive” throughout. Moreover, the Potency in [2] is greater than 46 µM.
As to `NCCC[C@@H](CC(=O)N[C@@H]1CCCC[C@H]1C(=O)N[C@H](CC(=O)N[C@@H](CCC(=O)O)CC(=O)O)Cc1c[nH]c2ccccc12)NC(=O)C[C@H](CO)NC(=O)[C@@H]1CCCC[C@H]1N`, the Potency entry in [1], in [3], in assay [4] and in assay [6] was “inactive” throughout. Moreover, the Potency in assay [2] is greater than 46 µM.
Consider `CC(C)C[C@@H](CC(=O)N[C@@H](CCC(=O)O)CC(=O)O)NC(=O)[C@@H]1CNCC[C@H]1NC(=O)C[C@H](CCCN)NC(=O)C[C@H](Cc1ccccc1)NC(=O)[C@@H]1CCCC[C@H]1N`, for which the Potency in assay [1] was 25.1 µM (active); in [2], greater than 46 µM. In addition, the Potency entry in assay [3], in assay [4], in assay [5], in [6] and in assay [7] was “inactive” throughout.
As for `CC(C)C[C@@H](CC(=O)N[C@@H](CCC(=O)O)CC(=O)O)NC(=O)[C@@H]1CNCC[C@H]1NC(=O)C[C@H](CCCN)NC(=O)C[C@H](Cc1ccccc1)NC(=O)[C@@H]1CNCC[C@H]1N`, the Potency in assay [1] was 31.6 µM (active); in assay [2] it was greater than 46 µM. For the same compound, the Potency entry in assay [3], in [4], in assay [5], in [6] and in assay [7] was “inactive” each time.
Take `NCCC[C@@H](CC(=O)N[C@@H]1CCCC[C@H]1C(=O)N[C@H](CC(=O)N[C@@H](CCC(=O)O)CC(=O)O)Cc1c[nH]c2ccccc12)NC(=O)C[C@H](Cc1ccccc1)NC(=O)[C@@H]1CNCC[C@H]1N`: the Potency in [1] was 15.8 µM (active); in assay [2] it was greater than 46 µM. Also, the Potency result in assay [3], in assay [4], in assay [5], in assay [6] and in assay [7] was “inactive” throughout.
As for `CC(C)C[C@@H](CC(=O)N[C@@H](CCC(=O)O)CC(=O)O)NC(=O)[C@@H]1CCCC[C@H]1NC(=O)C[C@H](CCCN)NC(=O)C[C@H](Cc1ccccc1)NC(=O)[C@@H]1CCCC[C@H]1N`, the Potency result in [1], in assay [3], in assay [4], in assay [5] and in assay [6] was “inactive” each time. Also, in assay [2], the Potency was greater than 46 µM.
For `CC(C)C[C@@H](CC(=O)N[C@H](CC(=O)N[C@@H]1CCCC[C@H]1C(=O)N[C@H](CC(=O)N[C@@H](CCC(=O)O)CC(=O)O)Cc1c[nH]c2ccccc12)C(C)C)NC(=O)[C@@H]1CCCC[C@H]1N`, the Potency result in [1], in [3], in assay [4], in assay [6] and in assay [7] was “inactive” each time. The Potency in assay [2] was greater than 46 µM.
Take `CC(C)[C@@H](CC(=O)N[C@@H]1CCNC[C@H]1C(=O)N[C@H](CC(=O)N[C@@H](CCC(=O)O)CC(=O)O)Cc1ccccc1)NC(=O)C[C@H](Cc1c[nH]c2ccccc12)NC(=O)[C@@H]1CCCC[C@H]1N`: the values for the Potency in [1] and in assay [2] were 39.8 µM (active) and greater than 46 µM, respectively. In addition, the Potency entry in [3], in [4], in [6] and in assay [7] was “inactive” in each case.
For `CC(=O)O[C@@H]1CC[C@]2(C)[C@H]3CC[C@]4(C)[C@H](C[C@H]5CCCC[C@@]54C(C)=O)[C@@H]3CC(=O)[C@@]2(O)C1`, the Potency is 20 µM (active) in [1] and greater than 46 µM in assay [8]. Also, the Potency entry in [3], in assay [4] and in [6] was “inactive” throughout.
In the case of `CC(C)C[C@@H](CC(=O)N[C@H](CC(=O)N[C@@H]1CCNC[C@H]1C(=O)N[C@H](CC(=O)N[C@@H](CCC(=O)O)CC(=O)O)Cc1ccccc1)C(C)C)NC(=O)[C@@H]1CNCC[C@H]1N`, the Potency is 31.6 µM (active) in assay [1] and greater than 46 µM in [2]. Also, the Potency entry in assay [3], in assay [4], in assay [5], in assay [6] and in assay [7] was “inactive” throughout.
With `CC(C)[C@@H](CC(=O)N[C@@H]1CCNC[C@H]1C(=O)N[C@H](CC(=O)N[C@@H](CCC(=O)O)CC(=O)O)Cc1ccccc1)NC(=O)C[C@H](CO)NC(=O)[C@@H]1CCCC[C@H]1N`, the Potency result in [1], in assay [3], in assay [4], in assay [5], in assay [6] and in assay [7] was “inactive” each time. Further, the Potency in [2] was greater than 46 µM.
`O=c1ccn([C@H]2O[C@H](CO)[C@@H](O)[C@@H]2O)c(=O)[nH]1`: the Potency result in assay [1], in assay [3], in assay [4], in assay [6] and in assay [7] was “inactive” throughout. The Potency in [8] was greater than 46 µM.
Regarding `CC(C)C[C@@H](CC(=O)N[C@@H](CCC(=O)O)CC(=O)O)NC(=O)[C@@H]1CNCC[C@H]1NC(=O)C[C@H](CCCN)NC(=O)C[C@H](CO)NC(=O)[C@@H]1CNCC[C@H]1N`, the Potency result in assay [1], in [3], in assay [4] and in assay [6] was “inactive” throughout. Moreover, in assay [2], the Potency is greater than 46 µM.
